High-throughput results deposited in PubChem by National Center for Advancing Translational Sciences (NCATS).
HCV inh – inhibitors of hepatitis C virus infection | AID 651820 | 340,000 compounds, 3.4% hits | Huh7.5.1 HCVcc-Cre infection, luciferase reporter, 44 h | Potency, µM (doses to about 41.8 µM), without a hit: at the top dose activity change, negative = inhibition, usual class: inhibitors; note: potency is the fitted concentration of half-maximal effect
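Cells seeded at 1,000/well and cultured 4 h, then compounds added followed by HCVcc-Cre virus (~0.5 moi). After 44 h further culture, luciferase substrate was added, plates held 15 min at room temperature, and luminescence read for 15 sec.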
AmpC no deterg – inhibitors of E. coli AmpC beta-lactamase without detergent; Potency, µM (series often up to 57.1 µM), without a hit: at the highest dose activity change, negative = inhibition, hits mostly inhibitors; 330,000 compounds, 0.52% hits; AmpC nitrocefin hydrolysis, absorbance 480 nm, 0.0001% Triton; P00811; AID 485341;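 note: potency is the fitted concentration of half-maximal effect; plate controls were no compound for no effect and no enzyme for full effect; nearly all actives have a fitted effect of over 20% in size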
Target sequence (P00811 whole entry, looked up): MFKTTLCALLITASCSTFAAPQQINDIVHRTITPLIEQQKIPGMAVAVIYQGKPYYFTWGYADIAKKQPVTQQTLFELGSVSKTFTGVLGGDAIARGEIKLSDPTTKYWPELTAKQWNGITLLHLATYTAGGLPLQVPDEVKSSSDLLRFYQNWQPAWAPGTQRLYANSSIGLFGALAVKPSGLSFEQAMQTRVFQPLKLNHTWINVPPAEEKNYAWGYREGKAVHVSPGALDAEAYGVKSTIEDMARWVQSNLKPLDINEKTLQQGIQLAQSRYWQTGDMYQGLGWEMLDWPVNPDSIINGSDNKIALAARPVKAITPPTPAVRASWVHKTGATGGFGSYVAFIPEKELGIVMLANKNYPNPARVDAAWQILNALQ
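AmpC (5.3 nM in the dispensed reagent) in 20 mM phosphate pH 7.0 with 0.01% (detergent screen) or 0.0001% Triton X-100 was preincubated with compounds for 15 min at room temperature. Nitrocefin was then added from an 800 uM solution, and hydrolysis was followed at 480 nm.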
HCMV antiviral – human cytomegalovirus inhibition; 410,000 compounds, 4.5% hits; HFF cells, HCMV-luciferase reporter, 72 h; hits give low values; activity change, negative = inhibition, % at 57.5 µM; in the data active = activity change below about -60%; inconclusive = no clear call, values can overlap the other calls; inactive = above about -39%
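Luciferase read-out from HCMV-luciferase-infected HFFs (MOI 1 PFU/cell) 72 h post infection at 37C; compounds added after 16 h cell attachment; activity normalized between buffer-only basal and Salinomycin (10uM) inhibitor controls.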
FMDV inh – foot and mouth disease virus antiviral activity. AID 1159524. 410,000 compounds, 1.2% hits. Potency, µM (series often up to 57.9 µM), for the others: at the highest dose activity change, negative = inhibition, hits mostly inhibitors. FMDV antiviral cell-based qHTS; calls by dose curve; tested in HEK293T cells; note: read-out not given here; potency is the fitted concentration of half-maximal effect; nearly all actives have a fitted effect of over 45% in size
AmpC inh detg – blocks E. coli AmpC beta-lactamase in detergent assay; P00811; Potency, µM (top dose mostly 114 µM), for the others: at the highest dose activity change, negative = inhibition, most hits filed as inhibitors; AID 485294; 370,000 compounds, 0.041% hits; AmpC hydrolysis of nitrocefin, absorbance 480 nm, 0.01% Triton;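 note: potency is the fitted concentration of half-maximal effect; 0% = no-compound wells and -100% = no-enzyme wells; nearly all actives have a fitted effect of over 25% in size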
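AmpC (5.3 nM in the dispensed reagent) in 20 mM phosphate pH 7.0 with 0.01% (detergent screen) or 0.0001% Triton X-100 was preincubated with compounds for 15 min at room temperature. Nitrocefin was then added from an 800 uM solution, and hydrolysis was followed at 480 nm.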
* marks the source's active call; other numbers are inactive results; ? = inconclusive; . = no result shown. Most compounds without a hit are left out; they make up all but 7.3% or so of the library. Unless noted, calls come from the whole dose curve; as a rule, active = well fitted curve in the direction sought with a large enough effect; inconclusive = small, poorly fitted or top-dose-only effect, or another doubt; inactive = no such curve, though single readings can be large; an effect the other way counts as inactive or inconclusive. Unless noted, % is set by controls: 0 for no effect and ±100 for the full control effect.

SMILES | HCV inh | AmpC no deterg | HCMV antiviral | FMDV inh | AmpC inh detg
CSc1nc2c(c(=O)[nH]c(=O)n2C)n1Cc1ccc(Cl)cc1 | 25.1µM* | -22.5% | 19.2 | -12.6% | ?
COc1cc(NC(=O)C2CCC(CNc3c(N4CCCCC4)c(=O)c3=O)CC2)cc(OC)c1 (stereo not drawn) | -7.9% | 50.1µM* | 141.0 | -2.3% | ?
COc1ccc(N(C)C(=O)c2oc(=O)c3ccccc3c2-c2ccc(C)cc2)c(OC)c1 | 10µM* | 36.0% | -11.3 | ? | -1.9%
CC1(C)Oc2ccc3ccc(=O)oc3c2C[C@H]1O[C@@H]1O[C@H](CO)[C@@H](O)[C@H](O)[C@H]1O | 23.1% | -8.1% | 2.9 | -23.0% | .
CCN(Cc1ccccc1)S(=O)(=O)c1cc(C(=O)NC(C)C2CC3CCC2C3)ccc1OC (stereo not drawn) | 11.2µM* | -9.6% | -88.4* | -29.1% | -14.6%
COC(=O)c1cc(OC)c(OC)cc1NC(=O)Nc1ccc(OC)cc1 | 5.5% | -9.3% | -16.8 | -3.2% | 6.9%
CCOC(=O)c1ccc(N2CCN(c3cc(Cl)ccc3C)CC2)c(NC(=O)Nc2ccc(OCC)cc2)c1 | . | . | 18.6 | -14.7% | 1.2%
COc1ccc(-c2cnc(N)nc2-c2ccc(OCc3ccccc3)cc2O)cc1 | ? | -45.4% | -1.2 | ? | -5.4%
Cc1ccc(C(=O)Nc2cccc(C(=O)O)c2)cc1 | 15.0% | -13.8% | -1.0 | 2µM* | -12.6%
CCN(CC)S(=O)(=O)c1ccc2oc(C(=O)Nc3ccc(Br)cc3F)c(C)c2c1 | . | . | -3.5 | -27.5% | 7.1%
COc1ccc(C(C)(C)C)cc1NC(=O)C1=CC=CN2CCS(=O)(=O)N=C12 | 4.8% | 23.0% | 22.5 | -0.7% | .
Cc1cccc(CNC(=O)C(C)n2nc(C)c3c(C)n(-c4ccccc4)nc3c2=O)c1 (stereo not drawn) | 10µM* | -0.6% | -8.6 | -25.1% | -5.8%
CCOC(=O)N/N=C(/C)c1ccc(N2C(=O)C3CCCCC3C2=O)cc1 (stereo not drawn) | 2.8% | -7.0% | -12.9 | -1.2% | 3.4%
CN(C)CCCNc1nc(-c2ccccc2)nc2ccccc12 | -19.8% | -5.4% | 22.1 | -15.3% | 9.4%
CN1CCN(NC(=O)c2cc(-c3ccc(Br)s3)nc3ccccc23)CC1 | 10µM* | 96.9% | -5.1 | 0.5% | -14.7%
CCCCCC(=O)NC(=S)NC1C2CC3CC(C2)CC1C3 (stereo not drawn) | ? | -46.5% | 196.4 | 7.7% | 0.5%
CCOC(=O)C1CCCN(C(=S)NC(=O)/C=C/c2ccc(F)cc2)C1 (stereo not drawn) | -15.1% | -23.5% | -82.3* | 34.1% | 0.9%
CCN(c1ccccc1)S(=O)(=O)c1nnc(NC(=O)C(C)(C)C)s1 | 6.4% | -5.2% | 19.1 | 5.2% | -1.1%
COc1ccc(C(=O)N2CCN(C(=O)COc3ccccc3)CC2)cc1OC | . | . | 27.3 | -13.7% | 6.6%
Cc1ccc(C(C(=O)NCc2ccc(F)cc2)N(Cc2ccco2)C(=O)c2snc(C(N)=O)c2N)o1 (stereo not drawn) | ? | 1.6% | -81.5* | 18.2% | -2.6%
COc1ccc(C(=O)Nc2ccc(NC(=O)c3cnccn3)cn2)cc1 | 12.6µM* | -16.9% | 12.6 | . | -2.5%
COCc1c(C(=O)NC2CCCCC2)cnn1-c1nccc(-c2cc(C)sc2C)n1 | . | . | . | -16.7% | .
Cc1ccc(NC(=O)CN(C)C(=O)C(c2ccccc2)c2ccccc2)cc1 | ? | 64.9% | 3.5 | -5.4% | 1.1%
Cc1cc(C(=O)CS(=O)(=O)c2ccc(Cl)cc2)cc(C)c1O | 11.2µM* | -46.9% | 18.0 | 10.0% | 4.7%
CCOc1ccc(NC(=O)CN2C(=O)c3cccc4cccc2c34)cc1 | . | . | -20.3 | . | .
SMILES | HCV inh | AmpC no deterg | HCMV antiviral | FMDV inh | AmpC inh detg
COc1ccc(CNC(=O)c2ccc3c(c2)N=C(C)c2c(C)ccc(C)c2S3)cc1 | . | . | -6.5 | ? | 8.0%
CC1CCN(C(=S)NC(=O)c2ccco2)CC1 | 14.0% | -7.3% | -68.5* | -10.3% | 3.4%
CC1CCC(CN2C(Nc3ccccc3)=NC[C@@H]2Cc2ccccc2)CC1 (stereo partly drawn) | 7.94µM* | 6.9% | 36.0 | -18.6% | .
COc1ccc(NC(=O)N(C)C[C@@H]2OCc3cnnn3CCCC(=O)N([C@@H](C)CO)C[C@@H]2C)cc1 | . | . | -24.4 | . | .
Nc1nc(-c2ccc(S(=O)(=O)N3CCCCC3)cc2)cs1 | ? | -48.3% | -12.3 | -28.1% | 3.1%
COc1ccc(Cl)cc1NC(=O)NC(C)C | ? | -13.9% | -100.8* | -8.9% | 0.8%
Nc1c(C(=O)c2ccc(F)cc2)sc(Nc2ccccc2F)c1S(=O)(=O)c1ccc(Br)cc1 | . | . | -70.7* | -17.8% | -4.7%
Cc1c(C(=O)Nc2cc(F)cc(F)c2)cnn1-c1ccccc1 | 11.2µM* | -25.1% | 42.8 | 44.2% | -11.3%
COc1ccc(OC)c(NC(=O)c2sc3nc4c(cc3c2N)CCCCCC4)c1 | . | . | -5.7 | -14.8% | 7.1%
Cc1ccc(Cl)cc1NC(=O)CN1C(=O)NC2(CCCCCC2)C1=O | 3.2% | -19.3% | -38.6 | -25.0% | -8.1%
COc1cc(C)c(CN2CCOc3ccc(C(O)c4cccnc4)cc3C2)cc1C (stereo not drawn) | . | . | . | -19.4% | .
O=C(CCCN1C(=O)/C(=C/c2ccccc2)SC1=S)N1CCOCC1 | -6.9% | 152.7% | -97.4* | -10.3% | 1.7%
COc1ccc2oc(=O)cc(CN(C)Cc3ccccc3)c2c1 | 7.94µM* | -10.5% | ? | -4.7% | ?
COC(=O)c1ccc(-n2c(C)cc(C(=O)COC(=O)C3=COCCO3)c2C)cc1 | 9.3% | -7.2% | -66.1* | -16.0% | .
CC(=NNc1nc2ccccc2o1)c1ncccn1 | 3.55µM* | . | -76.8* | -3.7% | .
Cc1ccc(-n2c(SCC(=O)Nc3cc(C)on3)nc3c([nH]c4ccccc43)c2=O)cc1 | ? | ? | -70.0* | -7.6% | ?
Cc1cc(NC(=O)Nc2ccc3c(ccn3C)c2)sn1 | 0.562µM* | . | -5.2 | 45.4% | .
COc1ccc(-c2[nH]c3ccccc3c2SCCNC(=O)c2ccccc2)cc1 | 12.6µM* | -26.1% | -28.3 | 0.0% | ?
COc1ccc(CN2CCC3(CCC(CNC(=O)c4ccco4)O3)CC2)c(OC)c1C (stereo not drawn) | . | . | . | -15.4% | .
CC(=O)c1c(C)[nH]c(C(=O)CSc2nnc(-c3ccccc3)o2)c1C | 8.91µM* | -2.5% | -20.0 | ? | 0.7%
Cc1[nH]n(-c2ccccc2)c(=O)c1N=Nc1ccc2c(c1)OCO2 | 6.8% | -22.2% | 24.5 | 39.2% | 1.8%
CCOC(=O)C1(CCCc2ccccc2)CCN(C(=O)c2ccoc2)CC1 | -24.0% | 86.3% | -33.3 | -28.9% | -5.3%
COc1ccc(-c2csc(Nc3ccccc3)[n+]2CC(O)c2ccc([N+](=O)[O-])cc2)cc1 (stereo not drawn) | 8.91µM* | -56.6% | 7.6 | ? | 0.1%
CC1(C)CC(N=Cc2c(O)n(Cc3ccc4c(c3)OCO4)c(=O)c3ccccc23)CC(C)(C)N1 | 11.2µM* | -3.6% | -33.1 | -18.9% | 0.1%
